# Values joined by “and” are separate entries in the source; they are usually repeats but may differ in a detail not shown here. Identical values can stand only once. Unmarked numbers belong to inactive results. This is one part of the list. Active and inactive are the calls of the source.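 How the source made its calls, unless noted: active means mean inhibition above a 50% cutoff; inactive means the rest.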
# Experiments:
# [1] = growth loss of phage-infected E. coli expressing H. pylori AddAB, confirmation, AddAB inhibitor project, absorbance, E. coli V3065, T4 phage, triplicate (AID 488942;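 active means mean inhibition above a set limit taken from the earlier primary screen, cut at about 13% in these data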;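 further: higher means less bacterial growth since AddAB block lets phage replicate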); settings: OD, at 11.9 µM, stronger effect = higher value, T4 phage with gene 2 nonsense mutations
# [2] = growth loss of RecBCD+ E. coli with mutant T4 phage, counter-screen for AddAB inhibitor project, absorbance, V66 E. coli (AID 488955;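 active means mean inhibition above the mean of solvent-only control wells plus 3 SD, cut at about 4% in these data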;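 further: optical density read after an 18 h incubation at 37 °C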); settings: OD growth, at 11.9 µM, stronger effect = higher value
# [3] = bacterial viability inhibition counter-screen, confirmation, counter-screen for AddAB inhibitor project, absorbance (AID 488956; in the data active means inhibition above about 25%); settings: absorbance (AddAB counterscreen), at 11.9 µM, stronger effect = higher value
# [4] = growth loss of phage-infected RecBCD+ E. coli, confirmation, RecBCD inhibitor project, absorbance, E. coli V66, T4 gene 2 phage (AID 651982;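 active means mean inhibition over triplicates exceeding the hit threshold derived in the original primary screen, cut at about 11% in these data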); settings: E. coli V66 + T4 2- phage, growth OD; at 11.9 µM; stronger effect = higher value
# [5] = E. coli viability inhibition, counter-screen for RecBCD inhibitor project, absorbance, high throughput (AID 651983; in the data active means inhibition above about 20%;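 further: E. coli strain V66 grown with compound alone and no phage infection; 0% = bacteria with DMSO vehicle only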); settings: absorbance (OD) growth, at 11.9 µM, stronger effect = higher value
# [6] = growth loss of phage-infected AddAB-carrying E. coli, confirmation, counter-screen for RecBCD inhibitor project, absorbance, E. coli V3065, T4 phage (AID 651984;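 active means mean inhibition above the solvent-only control wells' mean plus 3 SD, cut at about 22% in these data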;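 further: higher means less bacterial growth from phage killing when AddAB is blocked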); settings: E. coli expressing H. pylori AddAB + T4 phage, OD growth; at 11.9 µM; stronger effect = higher value; gene 2 mutant T4, recBCD-deleted host
# [7] = target: Serine protease HTRA1 (Homo sapiens) (UniProt Q92743); assay: HTRA1 protease inhibitors, retest, confirmation, biochemical, fluorescence polarization (AID 540248;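 active means mean inhibition over three repeats above a set limit taken from the earlier primary screen, cut at about 37% in these data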;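 further: 0% = HTRA1 with DMSO and 100% = wells lacking HTRA1; inhibitors block probe binding so polarization drops and inhibition rises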); settings: recombinant HTRA1, FP-rhodamine activity-based probe, at 5.96 µM, stronger effect = higher value
# [8] = target: Toll-like receptor 9 (Homo sapiens) (UniProt Q9NR96); assay: TLR9-MyD88 association inhibitors, retest, confirmation, cell-based, CHO, BLA complementation, fluorescence, triplicate (AID 540250;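 active means mean inhibition across three repeats above about 21% taken from the earlier screen, limit read from the data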;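 further: blue over green emission ratio reports constitutive TLR9 MyD88 association via BLA complementation; 0% = DMSO vehicle wells and 100% = clavulanate BLA inhibitor wells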); settings: CCF4 FRET ratio, at 4.98 µM, stronger effect = higher value
# Toll-like receptor 9 (Homo sapiens), sequence (Q9NR96 whole entry, looked up): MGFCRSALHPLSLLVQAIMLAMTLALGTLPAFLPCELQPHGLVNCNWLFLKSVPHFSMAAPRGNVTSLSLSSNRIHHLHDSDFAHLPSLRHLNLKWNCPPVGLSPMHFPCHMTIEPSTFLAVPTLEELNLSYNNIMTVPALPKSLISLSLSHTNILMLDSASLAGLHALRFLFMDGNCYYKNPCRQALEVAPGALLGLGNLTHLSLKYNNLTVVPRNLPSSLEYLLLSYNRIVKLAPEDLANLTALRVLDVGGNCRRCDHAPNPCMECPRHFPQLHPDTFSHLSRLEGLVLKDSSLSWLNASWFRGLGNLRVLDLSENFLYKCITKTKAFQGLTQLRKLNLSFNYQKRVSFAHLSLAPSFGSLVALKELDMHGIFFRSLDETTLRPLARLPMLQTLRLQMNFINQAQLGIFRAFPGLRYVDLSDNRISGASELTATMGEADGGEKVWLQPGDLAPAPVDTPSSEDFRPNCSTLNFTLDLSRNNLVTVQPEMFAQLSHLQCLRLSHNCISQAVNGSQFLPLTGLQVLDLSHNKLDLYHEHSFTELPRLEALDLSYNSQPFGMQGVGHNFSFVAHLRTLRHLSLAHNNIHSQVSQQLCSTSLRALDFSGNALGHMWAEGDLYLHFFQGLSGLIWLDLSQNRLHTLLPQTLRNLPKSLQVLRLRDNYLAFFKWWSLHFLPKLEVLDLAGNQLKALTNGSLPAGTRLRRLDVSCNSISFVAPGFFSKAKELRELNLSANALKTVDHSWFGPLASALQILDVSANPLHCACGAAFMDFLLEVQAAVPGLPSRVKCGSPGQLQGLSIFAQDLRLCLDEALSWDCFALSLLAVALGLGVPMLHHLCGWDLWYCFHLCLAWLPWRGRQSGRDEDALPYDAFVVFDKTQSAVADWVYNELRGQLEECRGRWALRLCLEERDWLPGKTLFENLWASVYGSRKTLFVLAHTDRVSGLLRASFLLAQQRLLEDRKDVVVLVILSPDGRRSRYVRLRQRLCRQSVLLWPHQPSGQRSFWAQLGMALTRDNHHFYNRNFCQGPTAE
# [9] = beta-lactamase reporter inhibitors in CHO cells, artefact control for TLR9-MyD88 binding inhibitor project, cell-based, fluorescence (AID 540251); settings: CHO-BLA cells, CCF4 FRET ratio, at 4.98 µM, stronger effect = higher value;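 further: counterscreen of TLR9-MyD88 hits on CMV-driven BLA in CHO-K1 cells; 0% = DMSO alone and 100% = clavulanate blocking BLA; higher means less blue over green ratio so more BLA blockade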
# [10] = CHO cell viability loss – luminescence, single concentration, cytotoxicity control for TLR9-MyD88 binding inhibitor project (AID 588336; in the data active means inhibition above about 11%); settings: TLR9-MyD88 CHO cells cytotoxicity, at 4.98 µM, stronger effect = higher value
# [11] = target: Receptor-interacting serine/threonine-protein kinase 2 (Homo sapiens) (UniProt O43353); assay: NOD2-RIPK2 binding disruptors, retest, confirmation, fluorescence, CHO cells, BLA complementation, triplicate (AID 624370;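 active means mean inhibition across replicates above a set limit taken from the earlier primary screen, cut at about 21% in these data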;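 further: 0% = DMSO-only wells and the high end = clavulanate BLA-blocked wells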); settings: CCF4 FRET, at 4.98 µM, stronger effect = higher value
# Receptor-interacting serine/threonine-protein kinase 2 (Homo sapiens), sequence (O43353 whole entry, looked up): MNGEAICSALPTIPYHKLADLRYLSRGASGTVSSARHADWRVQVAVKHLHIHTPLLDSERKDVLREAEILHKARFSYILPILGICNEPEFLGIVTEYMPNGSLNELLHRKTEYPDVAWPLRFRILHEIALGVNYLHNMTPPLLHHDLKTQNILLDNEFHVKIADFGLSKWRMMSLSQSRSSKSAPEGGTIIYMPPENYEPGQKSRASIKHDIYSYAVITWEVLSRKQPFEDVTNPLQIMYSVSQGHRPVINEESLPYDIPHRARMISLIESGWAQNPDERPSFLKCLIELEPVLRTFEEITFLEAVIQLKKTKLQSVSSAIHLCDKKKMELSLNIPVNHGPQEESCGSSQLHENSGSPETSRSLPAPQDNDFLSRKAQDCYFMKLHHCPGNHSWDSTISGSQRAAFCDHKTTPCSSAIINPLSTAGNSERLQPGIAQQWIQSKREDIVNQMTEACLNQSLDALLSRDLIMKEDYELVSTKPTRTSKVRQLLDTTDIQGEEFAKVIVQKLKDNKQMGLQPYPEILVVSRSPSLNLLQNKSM
# [12] = beta-lactamase reporter inhibitors in CHO cells, confirmation, artefact control for NOD2-RIPK2 interaction inhibitor project, cell-based, CHO-K1 CMV-bla, CCF4 FRET, fluorescence (AID 624371;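 active means mean inhibition above the low-control mean inhibition plus three low-control SD, cut at about 11% in these data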;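 further: 0% = DMSO only wells and 100% = clavulanate high control wells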); settings: CCF4 FRET ratio, counterscreen, at 4.98 µM, stronger effect = higher value
# [13] = test system: transactivating tegument protein VP16 (Human herpesvirus 1); assay: VP16 transactivation reporter inhibitors, counter-screen for SRC2 inhibitor project, cell-based, luminescence, single concentration (AID 652007; in the data active means inhibition above about 36%); settings: cell-based VP16 transactivation luciferase reporter, at 8.9 µM, stronger effect = higher value
# [14] = target: Nuclear receptor coactivator 2 (Homo sapiens) (UniProt Q15596); assay: SRC2 coactivator transcriptional activity inhibitors, confirmation, cell-based, luminescence, HEK293, triplicate (AID 652008;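 active means mean inhibition above 46.5%, the solvent-only control mean plus 3 SD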;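 further: 0% = DMSO-treated cells and 100% = Gossypol at 36 µM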); settings: HEK293 GAL4-SRC2 luciferase reporter, at 8.9 µM, stronger effect = higher value
# Nuclear receptor coactivator 2 (Homo sapiens), sequence (Q15596 whole entry, looked up, the tested form may be a part): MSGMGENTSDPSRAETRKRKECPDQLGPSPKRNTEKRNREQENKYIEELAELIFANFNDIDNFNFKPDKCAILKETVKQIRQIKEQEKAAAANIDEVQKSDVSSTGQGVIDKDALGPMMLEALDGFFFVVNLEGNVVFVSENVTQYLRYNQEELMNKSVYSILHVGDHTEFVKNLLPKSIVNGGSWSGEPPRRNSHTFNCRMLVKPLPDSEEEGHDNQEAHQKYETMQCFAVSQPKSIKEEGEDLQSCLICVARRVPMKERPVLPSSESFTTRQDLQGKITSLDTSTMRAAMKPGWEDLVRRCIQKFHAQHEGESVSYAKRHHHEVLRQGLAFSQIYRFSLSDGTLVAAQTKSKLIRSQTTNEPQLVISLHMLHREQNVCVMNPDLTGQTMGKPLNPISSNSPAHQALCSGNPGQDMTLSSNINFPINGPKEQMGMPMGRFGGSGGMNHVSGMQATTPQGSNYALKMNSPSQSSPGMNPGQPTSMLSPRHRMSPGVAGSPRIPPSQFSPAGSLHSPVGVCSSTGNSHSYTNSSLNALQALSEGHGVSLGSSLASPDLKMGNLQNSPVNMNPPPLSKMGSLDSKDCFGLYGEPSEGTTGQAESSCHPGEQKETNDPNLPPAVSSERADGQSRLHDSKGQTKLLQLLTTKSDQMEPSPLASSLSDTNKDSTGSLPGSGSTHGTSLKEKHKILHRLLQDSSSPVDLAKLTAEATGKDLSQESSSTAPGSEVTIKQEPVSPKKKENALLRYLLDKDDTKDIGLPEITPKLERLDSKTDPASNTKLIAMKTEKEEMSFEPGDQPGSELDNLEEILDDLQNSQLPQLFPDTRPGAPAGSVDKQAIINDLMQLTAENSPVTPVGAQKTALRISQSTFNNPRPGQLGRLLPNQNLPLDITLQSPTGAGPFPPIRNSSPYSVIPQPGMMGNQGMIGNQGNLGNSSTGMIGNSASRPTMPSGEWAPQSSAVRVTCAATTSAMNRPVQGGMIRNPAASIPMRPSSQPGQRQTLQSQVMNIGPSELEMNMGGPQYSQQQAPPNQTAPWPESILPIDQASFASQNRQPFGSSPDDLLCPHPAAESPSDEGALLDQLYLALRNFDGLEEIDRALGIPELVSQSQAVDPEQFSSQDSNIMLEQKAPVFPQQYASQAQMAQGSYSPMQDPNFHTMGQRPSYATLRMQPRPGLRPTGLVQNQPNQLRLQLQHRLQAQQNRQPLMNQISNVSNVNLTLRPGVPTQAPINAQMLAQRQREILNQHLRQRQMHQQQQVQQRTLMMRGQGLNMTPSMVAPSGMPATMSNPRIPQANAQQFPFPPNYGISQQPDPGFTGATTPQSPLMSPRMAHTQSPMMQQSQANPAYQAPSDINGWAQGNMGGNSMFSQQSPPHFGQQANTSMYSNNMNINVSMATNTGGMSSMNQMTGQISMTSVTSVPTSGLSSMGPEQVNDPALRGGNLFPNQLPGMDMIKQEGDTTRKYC
# [15] = target: (Lyso)-N-acylphosphatidylethanolamine lipase (Mus musculus) (UniProt Q8VD66); assay: ABHD4 inhibitors, retest, confirmation, biochemical, fluorescence polarization, mouse (AID 720658;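 active means mean inhibition across replicates above the hit cutoff set in the primary screen, cut at about 30% in these data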;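 further: 0% = wild-type ABHD4 with DMSO and 100% = catalytically dead S159A mutant with DMSO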); settings: purified mABHD4, FP-Rh probe fluorescence polarization; at 8.92 µM; stronger effect = higher value
# (Lyso)-N-acylphosphatidylethanolamine lipase (Mus musculus), sequence (Q8VD66 whole entry, looked up): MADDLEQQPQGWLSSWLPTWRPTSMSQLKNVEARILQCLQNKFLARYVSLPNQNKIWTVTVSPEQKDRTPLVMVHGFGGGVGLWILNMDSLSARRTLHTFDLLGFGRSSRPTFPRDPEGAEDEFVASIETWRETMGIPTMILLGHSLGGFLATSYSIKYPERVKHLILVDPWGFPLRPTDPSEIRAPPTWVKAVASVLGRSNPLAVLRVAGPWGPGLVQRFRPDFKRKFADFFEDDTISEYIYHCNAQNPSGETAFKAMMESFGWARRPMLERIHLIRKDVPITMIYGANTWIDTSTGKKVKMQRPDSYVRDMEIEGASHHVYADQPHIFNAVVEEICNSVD
# [16] = target: Photoreceptor-specific nuclear receptor (Homo sapiens) (UniProt Q9Y5X4); assay: NR2E3 agonist confirmation in cells, cell-based, luminescence, CHO-S two-hybrid (AID 624378;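 active means average inhibition above a cutoff equal to the mean inhibition of all tested compounds plus one SD, cut at about 70% in these data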;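 further: 0% = DMSO in NR2E3 cells and 100% = DMSO in cells lacking NR2E3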); settings: CHO-S mammalian two-hybrid NR2E3-NCOR, luciferase luminescence; at 3.98 µM; stronger effect = higher value
# Photoreceptor-specific nuclear receptor (Homo sapiens), sequence (Q9Y5X4 whole entry, looked up, the tested form may be a part): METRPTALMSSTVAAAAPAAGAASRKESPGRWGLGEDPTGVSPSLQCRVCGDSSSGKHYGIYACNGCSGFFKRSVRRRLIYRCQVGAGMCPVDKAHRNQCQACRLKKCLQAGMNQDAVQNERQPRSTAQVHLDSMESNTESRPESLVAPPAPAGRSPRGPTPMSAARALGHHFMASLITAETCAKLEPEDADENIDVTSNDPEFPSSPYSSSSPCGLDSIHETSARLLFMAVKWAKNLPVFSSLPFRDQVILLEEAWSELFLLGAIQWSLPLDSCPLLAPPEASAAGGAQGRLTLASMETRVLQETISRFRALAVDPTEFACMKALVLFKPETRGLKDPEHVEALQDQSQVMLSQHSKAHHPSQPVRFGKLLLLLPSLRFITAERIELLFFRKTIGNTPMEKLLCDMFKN
# [17] = GAL4-VP16 reporter modulators, confirmation, counter-screen for NR2E3 agonist project, cell-based, luminescence, CHO-S, high throughput (AID 624379;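 active means mean inhibition above a cutoff equal to the average over all tested compounds plus one standard deviation, cut at about 70% in these data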;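 further: 0% = DMSO with VP16-transfected cells and 100% = DMSO with cells lacking VP16; higher means less reporter light so more repression of VP16 activity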); settings: CHO-S GAL4-VP16 luciferase reporter, at 3.98 µM, stronger effect = higher value
# [18] = target: Nuclear receptor coactivator 3 (Homo sapiens) (UniProt Q9Y6Q9); assay: SRC3 coactivator transcriptional activity inhibitors, confirmation, cell-based, luminescence, quadruplicate (AID 588792;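 active means mean inhibition over 43.08%, the solvent-only control mean plus 3 SD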;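 further: 0% = DMSO treated cells and 100% = gossypol at 36 µM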); settings: HEK293 GAL4-SRC3 luciferase reporter, at 3.6 µM, stronger effect = higher value
# [19] = test system: transactivating tegument protein VP16 (Human herpesvirus 1), Gal4-VP16 luciferase reporter; assay: VP16 transactivation inhibitors, counter-screen for SRC3 inhibitor project, cell-based, luminescence, high throughput (AID 588794; in the data active means inhibition above about 30%); settings: mammalian cells, VP16-driven luciferase reporter luminescence; at 3.6 µM; stronger effect = higher value
# [20] = compounds interfering with TAMRA-BSA probe, counter-screen for TCR-CD3 interaction inhibitor project, biochemical, fluorescence, TAMRA-labeled BSA (AID 652035; in the data active means inhibition above about 23%;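 further: 0% = buffer low control and 100% = reference high control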); settings: TAMRA-labeled BSA probe fluorescence counterscreen; at 9.4 µM; stronger effect = higher value
# [21] = test system: T-cell receptor (TCR)-CD3 interaction, human; assay: TCR-CD3 interaction inhibitors, retest, confirmation, biochemical, fluorescence, TAMRA-labeled TCR probe (AID 652036; in the data active means inhibition above about 19%); settings: TAMRA-labeled TCR probe fluorescence binding assay; at 9.4 µM; stronger effect = higher value
smiles,measurement,setting,value
O=C(OCC(=O)c1cccs1)c1ccc([N+](=O)[O-])o1,inhibition,[1],73.1% (active)
same,inhibition,[2],1.72%
same,inhibition,[3],6.32%
Cc1cccc(NC(=O)Cn2cc(C(=O)c3ccco3)c3ccccc32)c1,inhibition,[1],14.9% (active)
same,inhibition,[2],10.9% (active)
same,inhibition,[3],11.8%
same,inhibition,[4],6.82%
same,inhibition,[5],11.3%
same,inhibition,[6],7.23%
O=C(NCC1CCCO1)C(C(=O)c1ccccc1)n1cc(Cl)ccc1=O (stereo not drawn),inhibition,[1],-2.76%
same,inhibition,[2],-0.21%
same,inhibition,[3],-1.24%
CC1=C(C(=O)OCc2ccccc2)C(c2ccco2)n2ncnc2N1 (stereo not drawn),inhibition,[1],0.55%
same,inhibition,[2],0.26%
same,inhibition,[3],-3.83%
CSC(=S)N/N=C/c1c[nH]c2ccccc12,inhibition,[1],24.2% (active)
same,inhibition,[2],11.8% (active)
same,inhibition,[3],29.5% (active)
same,inhibition,[7],33.3%
Cc1cn(C2C=CC(CO)O2)c(=O)[nH]c1=O (stereo not drawn),inhibition,[1],83.8% (active)
same,inhibition,[2],6.53% (active)
same,inhibition,[3],42.2% (active)
same,inhibition,[4],14.1% (active)
same,inhibition,[5],8.16%
same,inhibition,[6],54.6% (active)
CCN1CCN(C(c2cccnc2)c2cc(Cl)c3cccnc3c2O)CC1 (stereo not drawn),inhibition,[7],67.8% (active)
NC(=O)NC(=O)C(OC(=O)CCNS(=O)(=O)c1ccccc1)c1ccccc1 (stereo not drawn),inhibition,[7],23.1%
Cc1cccc(CS(=O)(=O)c2ncc(Cl)c(C(=O)Nc3ccc(F)cc3)n2)c1,inhibition,[8],38.1% (active)
same,inhibition,[9],20.7%
same,inhibition,[10],99.1% (active)
same,inhibition,[11],82.9% (active)
same,inhibition,[12],31.5% (active)
same,inhibition,[13],69.8% (active)
same,inhibition,[14],80.6% (active)
O=[N+]([O-])c1c(NCCO)cc(Sc2nc3ccccc3s2)c2nonc12,inhibition,[8],71.1% (active)
same,inhibition,[9],17.3%
same,inhibition,[10],98.7% (active)
O=C(CN1CCN(S(=O)(=O)c2cc(Cl)ccc2Cl)CC1)c1ccc(O)c(O)c1,inhibition,[7],45.3% (active)
Brc1ccccc1C1Nc2cccc3cccc(c23)N1,inhibition,[7],2.05%
same,inhibition,[15],42.5% (active)
COc1cnc(-c2ccccn2)nc1Oc1ccc(C(C)(C)C)cc1,inhibition,[7],53.5% (active)
same,inhibition,[16],28.4%
same,inhibition,[17],13.6%
COc1ccc(-c2nn(-c3ccccc3)cc2/C=N/Nc2ccccn2)cc1OC,inhibition,[8],2.6%
same,inhibition,[9],2.28%
same,inhibition,[10],4.63%
CCN(CC)c1ccc(/C=N/Nc2nc(C)cc(C)n2)c(O)c1,inhibition,[7],61.8% (active)
C[N+](C)(C)CCNC(=O)c1cc[n+](Cc2ccccc2)c(/C=N/O)c1,inhibition,[8],7.66%
same,inhibition,[9],6.76%
same,inhibition,[10],-0.18%
CC1(C)CC(=O)C(C2c3ccccc3S(=O)(=O)c3ccccc32)C(=O)C1,inhibition,[8],-5.15%
same,inhibition,[9],-0.53%
same,inhibition,[10],2.02%
CNC(=S)N/N=C/c1ccc(OCc2ccccc2)c(Br)c1,inhibition,[8],27.6% (active)
same,inhibition,[9],27.6%
same,inhibition,[10],43.4% (active)
same,inhibition,[11],54.2% (active)
same,inhibition,[12],52.8% (active)
COc1ccccc1CSc1ncc(-c2ccc([N+](=O)[O-])cc2)[nH]1,inhibition,[8],5.87%
same,inhibition,[9],9.21%
same,inhibition,[10],2.09%
same,inhibition,[11],28.2% (active)
same,inhibition,[12],21.9% (active)
COc1ccc(-c2nc3cnccn3c2NC2CCCCC2)cc1-c1cccc(Cl)c1,inhibition,[8],25.7% (active)
same,inhibition,[9],29.5%
same,inhibition,[10],-0.82%
same,inhibition,[11],39.6% (active) and 39.4% (active)
same,inhibition,[12],49.6% (active) and 50.5% (active)
O=Nc1c(O)cc(O)c2ccccc12,inhibition,[7],10.1%
same,inhibition,[15],11.7%
Oc1ccc2ccc3cccc[n+]3c2c1,inhibition,[8],11.3%
same,inhibition,[9],11.8%
same,inhibition,[10],5.09%
same,inhibition,[11],36.5% (active)
same,inhibition,[12],32.6% (active)
Cc1cc(C)nc(SCc2ccccc2C#N)n1,inhibition,[8],1.99%
same,inhibition,[9],0.68%
same,inhibition,[10],2.36%
O=C(COC(=O)c1c2c(nc3ccccc13)/C(=C\c1cccs1)CCC2)Nc1ccccc1Cl,inhibition,[8],11.4%
same,inhibition,[9],18.4%
same,inhibition,[10],-3.1%
Oc1c(CN2CCN(c3ccc(F)cc3)CC2)cc(Cl)c2cccnc12,inhibition,[7],50.9% (active)
same,inhibition,[18],52.3% (active)
same,inhibition,[19],42.8% (active)
same,inhibition,[4],4.78%
same,inhibition,[5],6.62%
same,inhibition,[6],3.33%
O=C1C(Cl)=C(Oc2ccccc2)C(=O)c2ccccc21,inhibition,[8],79% (active)
same,inhibition,[9],17.5%
same,inhibition,[10],96.2% (active)
NS(=O)(=O)c1ccc(NC(=O)COC(=O)c2c3c(nc4ccccc24)/C(=C\c2ccc4c(c2)OCO4)CCC3)cc1,inhibition,[8],17.9%
same,inhibition,[9],22.2%
same,inhibition,[10],0.35%
same,inhibition,[20],5.98%
same,inhibition,[21],15.7%
CCOc1ccc(C2=CC(c3ccccc3)n3ncnc3N2)cc1 (stereo not drawn),inhibition,[8],-2.09%
same,inhibition,[9],-1.41%
same,inhibition,[10],-1.28%

# — PubChem BioAssay
